Screening data as filed in PubChem BioAssay.
Sampled rows, rich in hits. Any-hit rate of the full collection: about 11%.
USP17 block – inhibitors of human USP17 deubiquitinase; 47,000 tested, 6.5% active; purified USP17, Ub-rhodamine cleavage fluorescence, 3 h; AID 1645855; inhibition, % at 50 µM
Target sequence (A8MUK1 whole entry, looked up): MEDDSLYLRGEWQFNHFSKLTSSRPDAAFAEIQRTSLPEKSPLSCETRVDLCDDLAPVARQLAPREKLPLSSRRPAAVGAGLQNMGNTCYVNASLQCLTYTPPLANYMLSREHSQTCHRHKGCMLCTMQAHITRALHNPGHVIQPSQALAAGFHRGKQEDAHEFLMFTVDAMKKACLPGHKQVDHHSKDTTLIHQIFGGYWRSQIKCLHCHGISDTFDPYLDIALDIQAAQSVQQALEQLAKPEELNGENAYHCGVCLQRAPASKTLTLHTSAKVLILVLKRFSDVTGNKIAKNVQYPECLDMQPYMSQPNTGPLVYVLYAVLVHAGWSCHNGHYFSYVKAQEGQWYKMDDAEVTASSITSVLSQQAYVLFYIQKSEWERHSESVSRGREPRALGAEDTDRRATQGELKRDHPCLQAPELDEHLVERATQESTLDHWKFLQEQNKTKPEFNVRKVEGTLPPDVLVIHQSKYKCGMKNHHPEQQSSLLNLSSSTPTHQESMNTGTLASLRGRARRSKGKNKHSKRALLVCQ
USP30 inh – human USP30 deubiquitinase inhibition; Q70CQ3; purified USP30, Ub-rhodamine cleavage fluorescence; AID 1645860; 47,000 tested, 5.3% active; inhibition, % at 25 µM
USP28 block – inhibitors of human USP28 deubiquitinase; purified USP28, Ub-rhodamine cleavage fluorescence, 30 min; inhibition, % at 25 µM; 47,000 tested, 3% active
OTUD3 block – blocks human OTUD3 ubiquitin-rhodamine cleavage | purified OTUD3, Ub-rhodamine fluorescence, 2 h | inhibition, % at 25 µM | 47,000 tested, 0.7% active
Of the large screens only hits and unclear results are named; the others gave an inactive call. Cut-off read from the data, not from the text of the source: active = inhibition above about 30%; inactive = the rest.

Cc1cccc(NC(=O)C2CCCN(C(=O)c3cc(-c4cccnc4)n[nH]3)C2)c1 (centres undefined)	none
c1ccc(CNc2nn3c(-c4ccncc4)cnc3s2)cc1	USP17 block 51.3
CCOC(=O)N1CCC(NCc2c(C(=O)O)n(Cc3ccccc3F)c3ccccc23)CC1	none
O=S(=O)(NCCn1c(-c2ccncc2)nc2cccnc21)c1ccc(F)c(F)c1	none
Cc1ccccc1Cc1nc(-c2ccc(=O)[nH]c2)no1	USP28 block 84
Cc1ccc(-c2onc3ccc(C(=O)NC4CCN(Cc5ccccc5)CC4)cc23)cc1	none
COc1ccccc1C(=O)Nc1sc2c(c1-c1nc3ccccc3[nH]1)CCCC2	none
O=C(Cc1n[nH]c(Cc2ccc(F)cc2)n1)Nc1ccccc1	none
COc1ccc(Cc2nc(-c3ccc4nncn4c3)no2)c(Cl)c1	USP28 block 41.4
COc1ccc(N2C(=O)[C@@H]3[C@H]4c5ccccc5C=CN4C(C(=O)Nc4ccc5c(c4)OCO5)[C@@H]3C2=O)cc1 (some centres undefined)	USP17 block 63.7
O=C(Nc1ccc2c(c1)OCO2)c1cccc(S(=O)(=O)N2CCCCCC2)c1	none
O=c1cc(-c2cncc(Br)c2)nc(-c2ccccc2)[nH]1	USP30 inh 30.1 (no result: USP17 block)
O=C1CC(c2nc3ccccc3n2CCOc2ccc(Cl)cc2)CN1c1ccccc1 (centres undefined)	USP17 block 66, USP30 inh 72
Cc1c(Cc2ccccc2)c(=O)oc2cc3occ(-c4ccc5ccccc5c4)c3cc12	USP17 block 31.9
Cc1ccc(N2CC(c3nc4ccccc4n3CCCOc3ccccc3)CC2=O)cc1 (centres undefined)	USP17 block 60, USP30 inh 56
COc1ccc(CCNc2ncnc3c2[nH]c2ccc(OC)cc23)cc1	none
O=C(Nc1cccnc1)c1[nH]nc2c1COc1ccccc1-2	none
CCC(C)c1ccc(-c2csc(Cn3c(CN4CCN(C)CC4)nc4ccccc4c3=O)n2)cc1 (centres undefined)	USP17 block 58
Cc1cccc(Nc2ccccc2C(=O)OCC(=O)N(C)c2ccccc2)c1C	none
CCCn1c(=O)n(CC(=O)c2ccccc2F)c2c(C(N)=O)nc(-c3ccco3)nc21	USP17 block 62
Fc1ccc(Cc2nc(-c3ccc4nncn4c3)no2)cc1	USP28 block 58.1
CCOc1ccc(NC(=O)c2c(C)oc3nc[nH]c(=O)c23)cc1	none
Cc1ccc(S(=O)(=O)N2CCCCC2)cc1NC(=O)Cc1cccc(F)c1	USP28 block 60
Cc1ccc(NC(=O)c2cc(CN3CCCC3)on2)cc1C	none (no result: USP17 block)
O=C(CNc1nc(Nc2ccccc2)nc(Nc2ccccc2)n1)Nc1ccccc1F	USP17 block 43.5
O=C1CCSc2ccc(Cl)cc2N1Cc1ccc(Cl)cc1	USP28 block 41.8
Cc1ccc(Cn2nnc(-c3noc(-c4ccc[nH]4)n3)c2C)cc1	USP28 block 62
O=C(NCc1ccccc1Cl)c1cc(S(=O)(=O)N2CCC3(CC2)OCCO3)ccc1F	none
O=C(Nc1ccc2[nH]ccc2c1)C1CCN(S(=O)(=O)c2ccccc2)CC1	USP30 inh 45.2
O=C(Oc1ccccc1-c1ccccc1OC(=O)c1ccccc1F)c1ccccc1F	none
c1ccc(CCNc2nc3ccccc3s2)cc1	USP28 block 35
O=c1oc2ccccc2cc1-c1nc(-c2ccc(Oc3ccccc3)cc2)cs1	USP17 block 42.2, USP28 block 36.2
COc1ccccc1C1CC(=O)Nc2n[nH]c(-c3ccccc3)c21 (centres undefined)	none (no result: USP17 block)
O=C(CSc1ccc2ccccc2c1)Nc1cccc(S(=O)(=O)NC2=NCCC2)c1	none
Cc1cccc(NCc2cc(=O)n3cccc(C)c3n2)c1C	none
Cc1ccccc1Cc1nc(-c2ccnc(N3CCOCC3)c2)no1	USP28 block 32
CN1C(=O)c2ccccc2C(=O)[C@@]2(C)CN(C(=O)Cc3ccccc3F)C[C@@H]12	none
